# Only some compounds are listed: those with a hit (about 7.9% of all), similar ones and a draw of the others.
# HCV inhibitor – HCV inhibition; Huh7.5.1 HCVcc-Cre infection, luciferase reporter, 44 h; Potency, µM (doses to about 41.8 µM), for inactives: at the top dose activity change, negative = inhibition, usual class: inhibitors; 340,000 tested, 3.4% active; AID 651820; active = well fitted inhibition curve with a large enough effect; inconclusive = small, poorly fitted or top-dose-only effect, or another doubt; inactive = no such curve, though single readings can be large or run the other way; note: potency is the fitted concentration of half-maximal effect
#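 1,000 cells/well; 4 h culture; + compound; + HCVcc-Cre (~0.5 moi); 44 h; luciferase substrate, RT 15 min; read 15 sec.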
# HCMV inh – inhibitors of human cytomegalovirus; HFF cells, HCMV-luciferase reporter, 72 h; hits give low values; activity change, negative = inhibition, % at 57.5 µM; 410,000 tested, 4.5% active; in the data active = activity change below about -60%; inconclusive = no clear call, values can overlap the other calls; inactive = above about -39%
#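 Two compound doses tested in HFFs infected with HCMV-luciferase, MOI 1 PFU/cell, 72 h at 37C. Lysate luminescence read with OneGlo; data normalized against buffer-only and 10uM Salinomycin inhibitor controls.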
# Marburg entry inh – blocks Marburg virus binding to or entry into cells. AID 540276. 300,000 tested, 1.8% active. Potency, µM (series often up to 37.8 µM), for the others: at the highest dose activity change, negative = inhibition, most hits filed as inhibitors. Marburg virus pseudotyped entry inhibition, cell reporter; calls by dose curve; tested in HEK293 cells; note: potency is the fitted concentration of half-maximal effect
# FMDV inh – foot and mouth disease virus antiviral activity | FMDV antiviral cell-based qHTS | Potency, µM (doses to about 57.9 µM), without a hit: top-dose activity change, negative = inhibition, most hits filed as inhibitors | 410,000 tested, 1.2% active | AID 1159524; calls by dose curve; tested in HEK293T cells; note: read-out not given here; potency is the fitted concentration of half-maximal effect; nearly all actives have a fitted effect of over 45% in size
# Lassa entry inh – blocks Lassa virus binding to or entry into cells. Potency, µM (highest dose often 37.9 µM), without a hit: top-dose activity change, negative = inhibition, most hits filed as inhibitors. 300,000 tested, 1.2% active. AID 540256. Lassa virus pseudotype entry inhibition, cell reporter; calls by dose curve; tested in HEK293 cells; note: potency is the fitted concentration of half-maximal effect; nearly all actives have a fitted effect of over 50% in size
# The depositor's hits bear a star; ? = inconclusive; nt = not tested or not shown; ! = not confirmed by another sample; [ ] = remark or other dose. % is set by controls: 0 for no effect and ±100 for the full control effect.
SMILES,HCV inhibitor,HCMV inh,Marburg entry inh,FMDV inh,Lassa entry inh
CC(=O)c1ccc(N2CCN(C(=O)C3CCCN(c4ncnc5c4nc4n5CCCCC4)C3)CC2)cc1 (configuration not stated),?,9,?,-8%,?
CCN(C(=O)c1ccco1)c1nc(-c2ccc(OC)cc2)cs1,22µM*,92,nt,58%,nt
CCOC(=O)N1CCC(Nc2ccc3nnc(-c4ccccc4)n3n2)CC1,14µM*,135,nt,?,nt
COc1cc(C2Nc3ccc4ncccc4c3C3=C2C(=O)CC(C)(C)C3)cc(OC)c1O (configuration not stated),-1%,-83*,-5%,33%,-13%
Cc1csc2nc(COC(=O)c3ccc(NC(=O)C(C)C)cc3)cc(=O)n12,nt,-34,nt,5%,?
O=C(CNc1cccc(C(F)(F)F)c1)Nc1cccc(S(=O)(=O)N2CCCC2)c1,11µM*,?,nt,-21%,nt
Cc1ccc(-n2ncc3c(NCc4cccnc4)ncnc32)c(C)c1,10µM*!,?,?,?,?
CCCCN(c1ccccc1)S(=O)(=O)c1ccc2c(c1)CC(C)N2C(=O)C1CC1 (configuration not stated),nt,-21,nt,-14%,?
NNC(=O)CSc1cccc2cccnc12,27%,30,11%,-3%,?
O=C(CCl)N(c1ccccc1)C1CCCCC1,4µM*,-113*,?,?,?
COc1ccc(N2CCN(C(=O)c3ccc4c(c3)N(Cc3ccc(F)cc3)C(=O)c3ccccc3S4=O)CC2)cc1 (configuration not stated),nt,-30,?,-10%,?
CCOc1ccccc1NC(=O)n1ncc2cc(Cl)ccc21,nt,36,-5%[46.1 µM],22%,0%[46.1 µM]
CCC/C(=N\NC(=O)c1cccc(C)c1)c1ccccc1,10%,-23,0%,11%,?
Cc1sc(NC(=S)NC(=O)CCc2ccccc2)c(C(N)=O)c1C,?,-83*,?,-1%,?
CCC(C)c1ccc(C(CC)NC(=O)C2CCCO2)cc1 (configuration not stated),10µM*,-37,nt,?,nt
Cc1nn(-c2ccccc2)c(C)c1C(=O)OCC(=O)c1c(N)n(CC(C)C)c(=O)n(C)c1=O,5.6µM*,-79*,?,32µM*,6.5µM*
Cc1ccccc1CN1C(=O)C(O)(c2c[nH]c3ccccc23)c2cc(Cl)ccc21 (configuration not stated),nt,-93*,8.9µM*,-24%,?
CC(C)=NOCc1ccc(-c2cn([C@@H]3COC[C@@H]3O)nn2)cc1,nt,nt,15%[14.2 µM],nt,nt
CNC(=O)c1ccc(-c2sc3nc(N4CCOCC4)c4c(c3c2N)CCCC4)o1,11µM*,-11,-15%,?,-3%
COc1ccccc1C1/C(=C(/O)c2cnn(-c3ccccc3)c2C)C(=O)C(=O)N1CCN(C)C (configuration not stated),1%,?,nt,4%,nt
Cc1cccc2nc(-c3ccccn3)c(Nc3ccc(F)cc3)n12,nt,-97*,?,?,?
O=C(c1ccc(F)cc1)N1CC(=O)N2[C@H](CO)[C@H](c3ccc(Br)cc3)[C@@H]2C1,nt,-18,nt,nt,nt
CN1C[C@@H]2[C@@H]3C(=O)N(Cc4ccccc4)C(=O)[C@@H]3[C@](Cc3ccccc3)(C1=O)N2C(=O)c1ccccc1,19%,-32,nt,58%,nt
Cc1cccc(C(C)C)c1NC(=O)c1c(-c2ccccc2)noc1C,14%,-62*,nt,40%,nt
CC(/C=C/c1ccccc1)=N\NC(=O)c1cc(C)[nH]n1,14µM*,?,28%,12%,1%
SMILES,HCV inhibitor,HCMV inh,Marburg entry inh,FMDV inh,Lassa entry inh
COc1ccc(CCNC(=O)CCCn2c(SCC#N)nc3ccccc3c2=O)cc1OC,-18%,-33,-5%,-22%,-9%
CCOc1ccccc1C(=O)Nc1cc(C(=O)NCCc2ccccc2)ccc1Cl,2.5µM*,-10,5%,nt,-16%
Cc1c(CC(=O)NCCc2ccccc2F)c(=O)oc2c(C)c3occ(C(C)(C)C)c3cc12,nt,-78*,16%[46.1 µM],-21%,-3%[46.1 µM]
COCN(C#N)c1nc(N(C)C)nc(N(C)C)n1,?,3,-15%[46.1 µM],2%,nt
N/C(=N\c1nc(CSc2ccccn2)cc(=O)[nH]1)Nc1ccc(Cl)cc1Cl,-16%,?,nt,-12%,nt
CCOc1ccc(NC(=S)N(CCCN2CCCC2)Cc2cccn2Cc2ccc(Cl)cc2)cc1,?,-24,-24%[46.1 µM],-15%,-9%
CCOc1ccc2nc(NC(=O)c3nc(SCc4ccccc4C)ncc3Cl)sc2c1,nt,-11,2%[46.1 µM],8%,11%[46.1 µM]
Cc1ccc(Cn2c(C)c3cnn(CC(=O)NC4CCCC4)c(=O)c3c2C)cc1,6%,-16,nt,-7%,nt
O=C(NCCN1C(=O)S/C(=C\c2ccc(F)cc2)C1=O)c1cccc(S(=O)(=O)N2CCOCC2)c1,10µM*,8,-37%,-11%,1%
CC1CCCC(NC(=O)C2N(CCCN3CCCC3)C(=O)C3C(C(=O)Nc4ccc(Cl)cc4)C4C=CC32O4)C1C (configuration not stated),-15%,?,?,20%,24%
O=C(NCCc1ccccc1)c1c2c(nc3ccccc13)C(=O)N(C1CCCCC1)C2,nt,62,nt,3%,11%[46.1 µM]

# Screening data (PubChem BioAssay)
